# Data published in the supplement of paper PMC10037445.
# Where “and” joins values, the source holds several entries; their conditions need not be identical. Identical values can stand only once. Over roughly 2,900 compounds, “IRF Lucia reporter activity, fold change vs agonist alone” has its median near 0.9; the highest 2% begin near 2.8. The sample as a whole holds a higher share of the highest values than the screen did.
# Legend:
# [1] = system: RAW-Dual; assay: IRF Lucia reporter activity, fold change vs agonist alone; cytotoxicity flag (confluency mask): not cytotoxic; higher = enhanced IRF activity
# How it was run: (§1)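 RAW-Dual macrophages were seeded in DMEM at 50,000 cells/well in 384-well plates, given 50 nL of library stock by pin tool, and given a PRR agonist 1 h later. Plates were held at 37 °C, 5% CO2 for 20 hours, after which supernatant was read for IRF by QuantiLuc luminescence and for NF-κB by QuantiBlue absorbance at 620 nm. Reporter activity is expressed as fold change over wells that received agonist alone. A well was called cytotoxic when IncuCyte confluency fell below 70% of agonist controls in both mask sets.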
# [2] = system: RAW-Dual; assay: IRF Lucia reporter activity, fold change vs agonist alone; higher = enhanced IRF activity; details: library stock concentration (final ~1000-fold dilution): 10 mM; cytotoxicity flag (confluency mask): not cytotoxic; agonist: MPLA (TLR4) […]
# How it was run: as §1
# [3] = system: RAW-Dual; assay: IRF Lucia reporter activity, fold change vs agonist alone; cytotoxicity flag (confluency mask): cytotoxic (confluency <70% of control); higher = enhanced IRF activity
# How it was run: as §1
# [4] = agonist: 3'3'-cGAMP (STING) 10 ug/mL
structure (smiles),measurement,setting,value
COc1cc2ccc(=O)oc2c(OC)c1O (library stock concentration (final ~1000-fold dilution): .1 mM),IRF Lucia reporter activity,[1]; [4],1.07
same,IRF Lucia reporter activity,[1]; agonist: LPS (TLR4) 0.1 ug/mL,0.255
NC1=NC2(c3cc(NC(=O)c4ccc(F)cn4)ccc3F)COCC2CS1 (configuration not stated) (library stock concentration (final ~1000-fold dilution): 10 mM),IRF Lucia reporter activity,[1]; [4],1.08
same,IRF Lucia reporter activity,[1]; agonist: LPS (TLR4) 0.1 ug/mL,0.998
NC1=NC2(c3cc(NC(=O)c4ccc(F)cn4)ccc3F)COCC2CS1 (configuration not stated),IRF Lucia reporter activity,[2],1.04
Cn1cc(-c2cc3c(-c4ccc(CNC(=O)c5noc(C(C)(C)C)n5)c(F)c4)ncnc3[nH]2)cn1 (library stock concentration (final ~1000-fold dilution): 10 mM),IRF Lucia reporter activity,[1]; [4],0.039
same,IRF Lucia reporter activity,[1]; agonist: LPS (TLR4) 0.1 ug/mL,0.396
Cc1nnc(SCC2=C(C(=O)O)N3C(=O)C(NC(=O)Cn4cnnn4)C3SC2)s1 (configuration not stated),IRF Lucia reporter activity,[2],1.07
Cc1nnc(SCC2=C(C(=O)O)N3C(=O)C(NC(=O)Cn4cnnn4)C3SC2)s1 (configuration not stated) (library stock concentration (final ~1000-fold dilution): 10 mM),IRF Lucia reporter activity,[1]; [4],1.08
same,IRF Lucia reporter activity,[1]; agonist: LPS (TLR4) 0.1 ug/mL,1.26
Cc1ccsc1C(=CCCN1CCCC(C(=O)O)C1)c1sccc1C (configuration not stated),IRF Lucia reporter activity,[2],1
Cc1ccsc1C(=CCCN1CCCC(C(=O)O)C1)c1sccc1C (configuration not stated) (library stock concentration (final ~1000-fold dilution): 10 mM),IRF Lucia reporter activity,[1]; [4],0.964
same,IRF Lucia reporter activity,[1]; agonist: LPS (TLR4) 0.1 ug/mL,1.29
COC1CC2CCC(C)C(O)(O2)C(=O)C(=O)N2CCCCC2C(=O)OC(C(C)CC2CCC(OCCO)C(OC)C2)CC(=O)C(C)C=C(C)C(O)C(OC)C(=O)C(C)CC(C)C=CC=CC=C1C (configuration not stated),IRF Lucia reporter activity,[2],3.06
COC1CC2CCC(C)C(O)(O2)C(=O)C(=O)N2CCCCC2C(=O)OC(C(C)CC2CCC(OC(=O)C(C)(CO)CO)C(OC)C2)CC(=O)C(C)C=C(C)C(O)C(OC)C(=O)C(C)CC(C)C=CC=CC=C1C (configuration not stated),IRF Lucia reporter activity,[2],4.11
COC1CC2CCC(C)C(O)(O2)C(=O)C(=O)N2CCCCC2C(=O)OC(C(C)CC2CCC(n3cnnn3)C(OC)C2)CC(=O)C(C)C=C(C)C(O)C(OC)C(=O)C(C)CC(C)C=CC=CC=C1C (configuration not stated),IRF Lucia reporter activity,[2],0.832
COC1CC2CCC(C)C(O)(O2)C(=O)C(=O)N2CCCCC2C(=O)OC(C(C)CC2CCC(OC(=O)C(C)(CO)CO)C(OC)C2)CC(=O)C(C)C=C(C)C(O)C(OC)C(=O)C(C)CC(C)C=CC=CC=C1C (configuration not stated) (library stock concentration (final ~1000-fold dilution): 10 mM),IRF Lucia reporter activity,[1]; [4],0.69
same,IRF Lucia reporter activity,[1]; agonist: LPS (TLR4) 0.1 ug/mL,2.98
COC1CC2CCC(C)C(O)(O2)C(=O)C(=O)N2CCCCC2C(=O)OC(C(C)CC2CCC(O)C(OC)C2)CC(=O)C(C)C=C(C)C(O)C(OC)C(=O)C(C)CC(C)C=CC=CC=C1C (configuration not stated),IRF Lucia reporter activity,[2],1.46
COC1CC2CCC(C)C(O)(O2)C(=O)C(=O)N2CCCCC2C(=O)OC(C(C)CC2CCC(OCCO)C(OC)C2)CC(=O)C(C)C=C(C)C(O)C(OC)C(=O)C(C)CC(C)C=CC=CC=C1C (configuration not stated) (library stock concentration (final ~1000-fold dilution): 10 mM),IRF Lucia reporter activity,[1]; [4],1.28
same,IRF Lucia reporter activity,[1]; agonist: LPS (TLR4) 0.1 ug/mL,2.63
CCC1/C=C(\C)CC(C)CC(OC)C2OC(O)(C(=O)C(=O)N3CCCCC3C(=O)OC(/C(C)=C/C3CCC(Cl)C(OC)C3)C(C)C(O)CC1=O)C(C)CC2OC (configuration not stated),IRF Lucia reporter activity,[2],1.02
COC1CC2CCC(C)C(O)(O2)C(=O)C(=O)N2CCCCC2C(=O)OC(C(C)CC2CCC(O)C(OC)C2)CC(=O)C(C)C=C(C)C(O)C(OC)C(=O)C(C)CC(C)C=CC=CC=C1C (configuration not stated) (library stock concentration (final ~1000-fold dilution): .1 mM),IRF Lucia reporter activity,[1]; [4],0.922
same,IRF Lucia reporter activity,[1]; agonist: LPS (TLR4) 0.1 ug/mL,0.698
CCC1/C=C(\C)CC(C)CC(OC)C2OC(O)(C(=O)C(=O)N3CCCCC3C(=O)OC(/C(C)=C/C3CCC(Cl)C(OC)C3)C(C)C(O)CC1=O)C(C)CC2OC (configuration not stated) (library stock concentration (final ~1000-fold dilution): 10 mM),IRF Lucia reporter activity,[1]; [4],0.715
same,IRF Lucia reporter activity,[1]; agonist: LPS (TLR4) 0.1 ug/mL,1.66
COC1CC2CCC(C)C(O)(O2)C(=O)C(=O)N2CCCCC2C(=O)OC(C(C)CC2CCC(OP(C)(C)=O)C(OC)C2)CC(=O)C(C)C=C(C)C(O)C(OC)C(=O)C(C)CC(C)C=CC=CC=C1C (configuration not stated),IRF Lucia reporter activity,[2],1.24
COC1CC2CCC(C)C(O)(O2)C(=O)C(=O)N2CCCCC2C(=O)OC(C(C)CC2CCC(OP(C)(C)=O)C(OC)C2)CC(=O)C(C)C=C(C)C(O)C(OC)C(=O)C(C)CC(C)C=CC=CC=C1C (configuration not stated) (library stock concentration (final ~1000-fold dilution): 10 mM),IRF Lucia reporter activity,[1]; [4],1.03
same,IRF Lucia reporter activity,[1]; agonist: LPS (TLR4) 0.1 ug/mL,1.6
COC1CC2CCC(C)C(O)(O2)C(=O)C(=O)N2CCCCC2C(=O)OC(C(C)CC2CCC(n3cnnn3)C(OC)C2)CC(=O)C(C)C=C(C)C(O)C(OC)C(=O)C(C)CC(C)C=CC=CC=C1C (configuration not stated) (library stock concentration (final ~1000-fold dilution): 10 mM),IRF Lucia reporter activity,[1]; [4],0.943
same,IRF Lucia reporter activity,[1]; agonist: LPS (TLR4) 0.1 ug/mL,0.694
COC1CC2CCC(C)C(O)(O2)C(=O)C(=O)N2CCCCC2C(=O)OC(C(C)CC2CCC(O)C(OC)C2)CC(=O)C(C)C=C(C)C(O)C(OC)C(=O)C(C)CC(C)C=CC=CC=C1C (configuration not stated) (library stock concentration (final ~1000-fold dilution): 10 mM),IRF Lucia reporter activity,[1]; [4],1.05
same,IRF Lucia reporter activity,[1]; agonist: LPS (TLR4) 0.1 ug/mL,2.09
CCCc1nc(C)c2c(=O)[nH]c(-c3cc(S(=O)(=O)N4CCN(CC)CC4)ccc3OCC)nn12.Cl.O.O.O,IRF Lucia reporter activity,[2],0.917
CCCc1nc(C)c2c(=O)[nH]c(-c3cc(S(=O)(=O)N4CCN(CC)CC4)ccc3OCC)nn12.Cl.O.O.O (library stock concentration (final ~1000-fold dilution): 10 mM),IRF Lucia reporter activity,[1]; [4],0.839
same,IRF Lucia reporter activity,[1]; agonist: LPS (TLR4) 0.1 ug/mL,0.967
O=C(NCCN1CCOCC1)Nc1nc2ccc(Sc3nnc4ccc(-c5ccc(F)cc5)nn34)cc2s1,IRF Lucia reporter activity,[2],0.994
O=C(NCCN1CCOCC1)Nc1nc2ccc(Sc3nnc4ccc(-c5ccc(F)cc5)nn34)cc2s1 (library stock concentration (final ~1000-fold dilution): 10 mM),IRF Lucia reporter activity,[1]; [4],1.09
same,IRF Lucia reporter activity,[1]; agonist: LPS (TLR4) 0.1 ug/mL,1.23
CC1=C(CSC(=S)N2CCCCC2)C(=O)c2ccccc2C1=O (library stock concentration (final ~1000-fold dilution): 10 mM),IRF Lucia reporter activity,[3]; [4],0.553
same,IRF Lucia reporter activity,[3]; agonist: LPS (TLR4) 0.1 ug/mL,0.0143
COc1cc2c(cc1OC(C)C)C(c1ccc(Cl)cc1)N(c1ccc(N(C)CC3CCC(N4CCN(C)C(=O)C4)CC3)cc1)C(=O)C2 (configuration not stated) (library stock concentration (final ~1000-fold dilution): 10 mM),IRF Lucia reporter activity,[1]; [4],0.135
same,IRF Lucia reporter activity,[1]; agonist: LPS (TLR4) 0.1 ug/mL,1.35
CC(N)C1CCC(C(=O)Nc2ccncc2)CC1.Cl.Cl (configuration not stated),IRF Lucia reporter activity,[2],0.773
CC(N)C1CCC(C(=O)Nc2ccncc2)CC1.Cl.Cl (configuration not stated) (library stock concentration (final ~1000-fold dilution): 10 mM),IRF Lucia reporter activity,[1]; [4],0.926
same,IRF Lucia reporter activity,[1]; agonist: LPS (TLR4) 0.1 ug/mL,0.81
Oc1cccc(-c2nc(N3CCOCC3)c3oc4ncccc4c3n2)c1 (library stock concentration (final ~1000-fold dilution): 10 mM),IRF Lucia reporter activity,[1]; [4],0.381
same,IRF Lucia reporter activity,[1]; agonist: LPS (TLR4) 0.1 ug/mL,1.94
Nc1ccc(C(=O)Nc2cccc(-c3nc(N4CCOCC4)c4oc5ncccc5c4n3)c2)cn1,IRF Lucia reporter activity,[2],3.52
Nc1ccc(-c2cccc(C(=O)Nc3cnc4nc(N5CCOCC5)oc4c3)n2)cn1 (library stock concentration (final ~1000-fold dilution): 10 mM),IRF Lucia reporter activity,[1]; [4],0.717
same,IRF Lucia reporter activity,[1]; agonist: LPS (TLR4) 0.1 ug/mL,1.48
Nc1ccc(C(=O)Nc2cccc(-c3nc(N4CCOCC4)c4oc5ncccc5c4n3)c2)cn1 (library stock concentration (final ~1000-fold dilution): 10 mM),IRF Lucia reporter activity,[1]; [4],0.205
same,IRF Lucia reporter activity,[1]; agonist: LPS (TLR4) 0.1 ug/mL,3.93
Oc1cccc(-c2nc(N3CCOCC3)c3oc4ncccc4c3n2)c1,IRF Lucia reporter activity,[2],1.42
O=C(CCCCCCC(=O)N/N=C/c1ccc(N(c2ccccc2)c2ccccc2)cc1)NO (library stock concentration (final ~1000-fold dilution): 10 mM),IRF Lucia reporter activity,[3]; [4],0.0199
same,IRF Lucia reporter activity,[3]; agonist: LPS (TLR4) 0.1 ug/mL,0.533
Cc1ccc(Oc2ccnc3cc(-c4cnn(C5CCNCC5)c4)ccc23)cc1 (library stock concentration (final ~1000-fold dilution): 10 mM),IRF Lucia reporter activity,[3]; [4],0.0554
same,IRF Lucia reporter activity,[3]; agonist: LPS (TLR4) 0.1 ug/mL,0.134
CCC(C)(Nc1ccnc(-c2c[nH]c3ncccc23)n1)C(=O)NCC(F)(F)F (configuration not stated) (library stock concentration (final ~1000-fold dilution): 10 mM),IRF Lucia reporter activity,[1]; [4],0.291
same,IRF Lucia reporter activity,[1]; agonist: LPS (TLR4) 0.1 ug/mL,0.35
CCC(C)(Nc1ccnc(-c2c[nH]c3ncccc23)n1)C(=O)NCC(F)(F)F (configuration not stated),IRF Lucia reporter activity,[2],0.41
Cc1cc(N2CCN(C3CNC(C(=O)N4CCSC4)C3)CC2)n(-c2ccccc2)n1 (configuration not stated),IRF Lucia reporter activity,[2],1.02
Cc1cc(N2CCN(C3CNC(C(=O)N4CCSC4)C3)CC2)n(-c2ccccc2)n1 (configuration not stated) (library stock concentration (final ~1000-fold dilution): 10 mM),IRF Lucia reporter activity,[1]; [4],0.982
same,IRF Lucia reporter activity,[1]; agonist: LPS (TLR4) 0.1 ug/mL,1.22
Cc1ccc2nc(NCCN)c3ncc(C)n3c2c1 (library stock concentration (final ~1000-fold dilution): 10 mM),IRF Lucia reporter activity,[1]; [4],2.21
same,IRF Lucia reporter activity,[1]; agonist: LPS (TLR4) 0.1 ug/mL,3.5
same,IRF Lucia reporter activity,[3]; agonist: LPS (TLR4) 0.1 ug/mL,0.0229 and 0.0291
CCOc1nc2cccc(C(=O)OCc3oc(=O)oc3C)c2n1Cc1ccc(-c2ccccc2-c2nc(=O)o[nH]2)cc1,IRF Lucia reporter activity,[2],1.16
CCOc1nc2cccc(C(=O)OCc3oc(=O)oc3C)c2n1Cc1ccc(-c2ccccc2-c2nc(=O)o[nH]2)cc1 (library stock concentration (final ~1000-fold dilution): 10 mM),IRF Lucia reporter activity,[1]; [4],1.04
same,IRF Lucia reporter activity,[1]; agonist: LPS (TLR4) 0.1 ug/mL,1.16
CNS(=O)(=O)CC1CCC(N(C)c2ncnc3[nH]ccc23)CC1.O=C(O)/C=C\C(=O)O (configuration not stated) (library stock concentration (final ~1000-fold dilution): 10 mM),IRF Lucia reporter activity,[1]; [4],0.106
same,IRF Lucia reporter activity,[1]; agonist: LPS (TLR4) 0.1 ug/mL,0.264
